High-throughput results (PubChem BioAssay)
KDM5B inhibitor: Primary screen for KDM5B Histone Demethylases FDH-coupled qHTS. Lysine-specific demethylase 5B (Homo sapiens), Q9UGL1. KDM5B demethylase, FDH-coupled NADH fluorescence (FDH is formaldehyde dehydrogenase). Potency, µM (titrated, usually from 57.7 µM), hits mostly inhibitors. 2.6% of 220,000 active; active = well fitted inhibition curve with a large enough effect; note: nearly all actives have a fitted effect of over 70% in size
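Compound dilutions met 200 nM (final) KDM5BΔAP for 10 min at room temperature before substrate addition. The substrate mix held 12.5 µM H3K4me3 with cofactors 25 µM α-ketoglutarate and 50 µM Fe²⁺. NADH signal gain over 30 min defined activity.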
Hits are given with their value; - = inactive. Shown is part of a subset that was picked to be rich in hits.

SMILES	KDM5B inhibitor
CC(C)c1ccc(C(=O)N2C[C@@H](CO)[C@H](N(C)C)C2)cc1	-
CC(C)(C)c1ccc(C(=O)N2CCCC2)s1	-
O=C(c1cccc(Cl)c1)N1CCCC2(C1)NC(=O)N(Cc1ccccc1)C2=O (centres undefined)	-
O=C(NCCc1cnc[nH]1)C1CCCN(C2CCOCC2)C1 (centres undefined)	-
Cc1cc(CN2CCC3(CC2)CN(c2ccncn2)CC3CO)n(C)n1 (centres undefined)	-
Cc1cc(C)c2cc(C(=O)OC(C)C(=O)N3CCCCCC3)[nH]c2c1 (centres undefined)	-
COc1ccc(Cl)cc1-c1ccc2c(c1)C(=O)N1CCN(C(=O)C3CCCC3)C[C@H]1C(=O)N2	20µM
O=[S+]([O-])(c1cccs1)N1CCN(c2nc3ncccc3o2)CC1	-
O=C(Nc1cccc(C(F)(F)F)c1)c1nc2ccccc2nc1N1CCOCC1	-
O=C(NC1CCCCC1)N1CCC(Cc2nncn2CC2CC2)CC1	-
O=c1c2sccc2nc(SCc2nc(-c3cccc(C(F)(F)F)c3)no2)n1C1CC1	-
CCN1CCCC1CNC(=O)c1nn(Cc2ccccc2)c(=O)c2ccccc12 (centres undefined)	-
C=CCN(Cc1cnc(-c2cccc(C)c2)nc1)Cc1ccccn1	22µM
O=C(Nc1ccccc1)N1CCN(c2nc3ncccc3o2)CC1	-
COc1ccc(-c2cc(N3CCCN(C(=O)c4ccsc4)CC3)n[nH]2)cc1	-
COc1ccc(CNC(=O)C2CCN(C(=O)c3cc4c(=O)[nH]c(C)cn4n3)CC2)cc1	-
CCC1(N2CCN(C(=O)Nc3cccc(F)c3C)CC2)CCN(C(=O)C(C)C)C1 (centres undefined)	-
CCOc1ccc(C(=O)NCc2sccc2C)cc1	-
CCNC(=O)NC(=O)C(C)Sc1cc(C)c2cccc(C)c2n1 (centres undefined)	-
O=C(NC1CCCCCC1)c1csc2ccccc12	-
Cc1ccccc1S(=O)(=O)n1cc2c(=O)n(C)c(=O)n(C)c2n1	-
O=C(Cc1c[nH]c2ccccc12)NC1CCCCCC1	-
COc1cccc(-c2cccc(CN)c2)c1	-
CC(C)(Oc1nn(CC2CC2)c2ccc(CN3CCCC3)cc12)C(=O)NC1CC1	40µM
COC(=O)[C@@H]1Cc2ncn(Cc3ccc(Cl)cc3)c2CN1S(=O)(=O)c1ccc(OC)cc1	-
SMILES	KDM5B inhibitor
O=C(NCCc1ccc(Cl)cc1)c1nc(-c2ccccc2)c2ccccn12	28µM
CC(=O)Nc1ccc(NC(=O)Cn2nc3nc(Nc4ccccc4)ccn3c2=O)cc1	-
O=C(Cc1ccccn1)N1CCCN(c2nc3ncccc3o2)CC1	-
Cc1cc(OCC(=O)OC(C)(C)C)c2c(-c3ccccc3)cc(=O)oc2c1	-
CC(=O)N1CCCCCC1c1nc(-c2cccnc2)no1 (centres undefined)	-
COC(=O)C(CC(CC(C(=O)OC)C(=O)OC)(C(=O)OC)C(=O)OC)C(=O)OC	-
CS(=O)(=O)N1CCC(OC2CCN(C(=O)NCc3ccco3)CC2)CC1	-
COc1ccccc1Oc1coc2cc(OC(=O)c3ccc(F)cc3)ccc2c1=O	-
Cc1ccsc1CN1CCC2(CC1)CN(c1ccncn1)CC2CO (centres undefined)	-
CSc1ccc(-c2ccc3c(c2)C(=O)N2CC[C@H](NC(=O)c4cccs4)C[C@H]2C(=O)N3)cc1	28µM
O=C(Nc1cccc(-c2nc3ccccc3o2)c1)c1ccccc1Br	-
Cn1c(N)c(C(=O)CSc2ccc3ccccc3n2)c(=O)n(C)c1=O	-
CC(=O)N1CCN(c2cc(-c3noc([C@@H]4CCCN4Cc4ccccc4C)n3)ccn2)CC1	20µM
O=C(/C=C/c1ccc(-c2c(Cl)cccc2Cl)o1)c1ccccc1	-
O=C(CCc1cc2n(n1)CCNC2)N1CCN(C(=O)c2cccs2)CC1	-
COCCNc1ncccc1-c1noc([C@@H]2CCCN2Cc2ccco2)n1	28.2µM
COc1ccc(C(=O)/C=C/c2cccc(F)c2)cc1CSCC(=O)O	-
Cc1cc(C)cc(Nc2nc(C)cc(=O)n2CC(=O)Nc2ccc(Br)cc2)c1	-
Cc1ccc(-n2nc(CO)c(C(=O)NCc3ccc4c(c3)OCO4)n2)cc1	-
Cc1noc(-c2cccn3c(CNC(=O)c4ccccc4)nnc23)n1	28.2µM
COc1cc(F)ccc1-c1nc(N2CCOCC2)cc2c1CN(c1ccccc1)C2=O	10µM
Cc1noc(C(C)C)c1C(=O)Nc1ccc(OC(F)F)c(Cl)c1	-
Cc1cc(C)n(-c2nc3c(c(=O)[nH]c(=O)n3C)n2C/C=C/c2ccccc2)n1	-
CCOC(=O)c1ccc(S(=O)(=O)N2CCC(C(=O)NC3CC(C)(C)NC(C)(C)C3)CC2)cc1	-
O=C(O)CCn1ncc2cc(OCC3CCN(C(=O)Oc4ccccc4)CC3)ccc21	-
SMILES	KDM5B inhibitor
CC1CCN(c2ccc(NC(=O)c3nn(-c4ccccc4)c(=O)c4ccccc34)cc2)CC1	-
Cc1csc(NC(=O)c2nc(C)n(-c3ccc(F)cc3)n2)n1	-
Nc1cccn2nc(C3CCC3)nc12	17.8µM
Cc1noc(C)c1-c1cc2c(cc(C)n2C)c(-c2cccnc2)n1	35µM
CC(=O)NC(Cc1c[nH]c2ccccc12)C(=O)NNC(=O)CSc1nc2ccccc2s1 (centres undefined)	-
CN(C)C(=O)c1ccc(OC2CCN(C(=O)c3cccs3)CC2)nc1	-
CCC1(CO)CCCN(CCCOc2ccc(C(N)=O)cc2)C1 (centres undefined)	-
COc1ncccc1-c1nccc2c(=O)cc(N(C)C3CCOCC3)oc12	-
Cn1cc(NC(=O)C2CC(=O)N(c3n[nH]c4cccc(F)c34)C2)cn1 (centres undefined)	-
CN(C)S(=O)(=O)c1ccc(NC(=O)COc2ncnc3ccc(Br)cc23)cc1	-
O=Cc1cc(Cc2ccccc2Cl)ccc1O	-
CC(=O)NC(CC(=O)N(CC(F)(F)F)C1CC1)c1cccs1 (centres undefined)	-
CC(=O)Nc1ccc(S(=O)(=O)N[C@H]2CO[C@H]3[C@@H]2OC[C@H]3OC(=O)Nc2ccccc2)cc1	-
CC(=O)NNC(=S)NC(C)c1ccccc1 (centres undefined)	-
O=C(CCCN1C(=O)NC2(CCCC2)C1=O)Nc1cnc2ccccc2c1	-
Cc1ccc(NC(=O)C2CC(=O)N(c3n[nH]c4cccc(F)c34)C2)nc1 (centres undefined)	-
O=C(CCc1c[nH]c2ccccc12)NCc1cccc(Cl)c1	-
Cc1cccc(OCC(=O)Nc2cccc(-c3nc4ccccc4o3)c2)c1C	-
CCCNC(=O)c1cc(=O)[nH]c2ccc(S(=O)(=O)N3CCOCC3)cc12	-
CCOCC(=O)Nc1ccc2ncnc(N3CCCCC3)c2c1	-
O=C1CCN(C(=O)c2ccsc2)CCCC(C(=O)N2CCN(c3ccccn3)CC2)CCN1 (centres undefined)	20µM
O=C(NCc1ccc2c(c1)OCO2)c1nn(-c2ccc(Cl)cc2)nc1CO	-
COCC(=O)Nc1ccc(-c2noc([C@@H]3CCCN3Cc3ccc(S(C)(=O)=O)cc3)n2)cn1	-
CN(C)c1ccc(-c2nnc([C@H]3CCN(C4CCC4)C3)o2)cc1	28µM
CCc1noc(-c2cccn3c(CNC(=O)c4ccc(F)cc4)nnc23)n1	25.1µM
O=C(Cn1cnc2nc(N3CCOCC3)sc2c1=O)Nc1ccccc1	-
Cc1ncc(COC(=O)C(C)C)c2cc(-c3nc(-c4ccccc4F)no3)c(=O)oc12	-
CC(C)(C)C1CCCCC1NC(=O)c1ccc(Cl)nc1 (centres undefined)	-
